In all, about 33,000 sequences were measured (“e-score”: median about -0.053, highest 2% from about 0.38 on). The entries come from a sample that favours the highest values as a whole.

The target in the assay is T1, SIX1 homeodomain (reference allele) (human, UniProt Q15475 108-198).
T1 sequence: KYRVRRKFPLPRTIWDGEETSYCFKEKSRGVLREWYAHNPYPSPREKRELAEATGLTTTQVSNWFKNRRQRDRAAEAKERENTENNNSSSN
Nature of the assay: universal protein binding microarray; Universal all-10-mer PBM (8x60K, AMADID 030236), 300 nM GST-tagged protein, Alexa Fluor 488 anti-GST; buffer, salt, pH and temperature not stated (as in Berger); high values mean tight binding. To be noted: protein: ivt; tags: N-terminal GST; dsDNA, one strand shown. An outline of the steps: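 Duplicate protein binding microarrays (universal 'all 10-mer', 8×60K format) were incubated with GST-tagged homeodomains at 300 nM final concentration. Binding was quantified as 8-mer E-scores with the Universal PBM Analysis Suite.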
For the sequence ACGATAGG, the binding signal was 0.269 ± 0.00971 E-score.
As for ACATGAGA, the figure is 0.183 ± 0.0219 E-score; as for ATACATAG, 0.177 ± 0.0401 E-score; as for CGTATATC, 0.336 ± 0.0303 E-score.
With ATACCCGC, the binding signal was 0.3787 ± 0.00251 E-score.
As for ATACCTTA, the figure is 0.385 ± 0.0525 E-score; as for CATACCGG, 0.166 ± 0.0474 E-score; as for ATATCTAG, 0.285 ± 0.0844 E-score.
As for GATCGGTA, the figure is 0.3365 ± 0.000728 E-score; as for AGTATACT, 0.219 ± 0.0526 E-score.
As for GCGTATAC, the binding signal turned out to be 0.295 ± 0.011 E-score.
As for ATGTATAC, the figure is 0.325 ± 0.0321 E-score.
As for AGACGGTA, the figure is 0.196 ± 0.0243 E-score.
Next, GACACGTA: 0.211 ± 0.0335 E-score; ATACCGGA: 0.381 ± 0.0112 E-score; ATCCCCGG: 0.307 ± 0.0247 E-score.
With GATATGAA, the binding signal was 0.259 ± 0.0356 E-score.
Regarding ATACCCCG, the binding signal was determined as 0.4703 ± 0.00344 E-score.
As for ACCCTTCT, the figure is 0.224 ± 0.046 E-score; as for ATATGGTA, 0.256 ± 0.011 E-score; as for ACACCAGC, 0.211 ± 0.0357 E-score.
As for ACATCGCA, the figure is 0.152 ± 0.012 E-score; as for GTGTCGCA, 0.173 ± 0.106 E-score.
As for TACCAATA, the figure is 0.204 ± 0.0104 E-score.
With GGATACGA, the binding signal turned out to be 0.36 ± 0.00395 E-score.
As to CGGGATGA, the binding signal stood at 0.159 ± 0.0157 E-score.
As for CCGATACC, the figure is 0.478 ± 0.00955 E-score.
As for AGATCCGA, the figure is 0.276 ± 0.0275 E-score; as for CAGATATG, 0.315 ± 0.0384 E-score; as for CGGTACTC, 0.176 ± 0.0493 E-score.
AGATATTA: the binding signal worked out at 0.234 ± 0.119 E-score.
Next, AAGGATCT: 0.267 ± 0.029 E-score; AAGATACC: 0.426 ± 0.0219 E-score.
Next, GAACAATA: 0.2 ± 0.0128 E-score; TCAGCTCA: 0.162 ± 0.0286 E-score; ATATGCCC: 0.339 ± 0.0543 E-score.
As for AGATCAAC, the figure is 0.264 ± 0.0411 E-score; as for CAGGATTA, 0.213 ± 0.0434 E-score; as for CATACATG, 0.154 ± 0.0235 E-score.
As for AAATACCC, the binding signal amounted to 0.2 ± 0.00818 E-score.
Next, AGTATGAT: 0.2824 ± 0.000431 E-score; ACTAATCC: 0.228 ± 0.027 E-score.
As for TATCTGCA, the figure is 0.284 ± 0.0307 E-score; as for CCATCCGA, 0.218 ± 0.0511 E-score.
As for ATCTTGTC, the figure is 0.153 ± 0.0184 E-score; as for ATATCGAA, 0.393 ± 0.0367 E-score; as for ATCACACG, 0.256 ± 0.0276 E-score.
With GGAGATTA, the binding signal turned out to be 0.197 ± 0.0921 E-score.
As for ATCTCGAG, the binding signal stood at 0.215 ± 0.0177 E-score.
Next, CCGTATTA: 0.322 ± 0.00404 E-score; ACGAATAT: 0.179 ± 0.047 E-score.
Next, ATACACCG: 0.398 ± 0.0351 E-score; CGGATTAG: 0.251 ± 0.0088 E-score.
As for ACGGATAC, the figure is 0.454 ± 0.00689 E-score; as for CCCCGTAG, 0.176 ± 0.139 E-score; as for CTATCCTC, 0.282 ± 0.0379 E-score.
AGGGGCGG: the binding signal was determined as 0.174 ± 0.127 E-score.
ATCCGGGG: the binding signal turned out to be 0.418 ± 0.0155 E-score.
Regarding AGGCGATA, the binding signal stood at 0.357 ± 0.00753 E-score.
As for TAGTGTCA, the figure is 0.245 ± 0.0279 E-score; as for GTGTCAAC, 0.287 ± 0.0231 E-score.
Next, ACTTGATA: 0.374 ± 0.0379 E-score; CATGAAAG: 0.157 ± 0.0184 E-score.
Next, TCACACCA: 0.195 ± 0.0562 E-score.
On to ATGCAGTG, for which the binding signal amounted to 0.153 ± 0.121 E-score.
Next, AGCGGTAT: 0.3428 ± 0.000445 E-score; CGAATCGA: 0.182 ± 0.0398 E-score.
Next, ATAGTGTA: 0.205 ± 0.0143 E-score; GCGCGATA: 0.379 ± 0.0395 E-score.
As for ATATATCA, the figure is 0.4 ± 0.0452 E-score.
Regarding CCATACAC, the binding signal came out at 0.174 ± 0.121 E-score.
As for AGTATCGG, the figure is 0.4293 ± 0.0041 E-score.
Next, AACTACAC: 0.169 ± 0.006 E-score; ATACTTCC: 0.241 ± 0.0829 E-score.
As for ACACCCTG, the figure is 0.321 ± 0.0135 E-score.
Regarding ATAGTATC, the binding signal stood at 0.426 ± 0.0263 E-score.
As for GATATTCA, the figure is 0.232 ± 0.0803 E-score; as for AAGTATCT, 0.266 ± 0.102 E-score.
As for ATTGATCC, the figure is 0.406 ± 0.0164 E-score; as for ATGGTATC, 0.469 ± 0.00713 E-score; as for GAAGATAA, 0.154 ± 0.0705 E-score.
Next, CAGATAGC: 0.171 ± 0.0462 E-score; AGTGGGAT: 0.333 ± 0.0228 E-score; CTACTATA: 0.153 ± 0.00888 E-score.
Consider ACTATCCC, for which the binding signal came out at 0.294 ± 0.0143 E-score.
In the case of ATCCCGTA, the binding signal was found to be 0.342 ± 0.0301 E-score.
Consider AGGATCGA, for which the binding signal is 0.289 ± 0.0472 E-score.
As for ATCGTGAG, the figure is 0.26 ± 0.00974 E-score; as for CTGAAACC, 0.155 ± 0.0131 E-score.
On to AAACGGAT, for which the binding signal stood at 0.364 ± 0.0337 E-score.
Next, GGGATCCA: 0.375 ± 0.0614 E-score; GTGTGATA: 0.411 ± 0.0318 E-score; CCCCTCTC: 0.161 ± 0.0741 E-score.
As for ATCAAGTA, the figure is 0.234 ± 0.0311 E-score; as for GCTATCCC, 0.281 ± 0.0159 E-score; as for ATCACGGA, 0.288 ± 0.0444 E-score.
Next, CCAACACC: 0.291 ± 0.0364 E-score.
Turning to AGCTATAC, the binding signal was determined as 0.235 ± 0.02 E-score.
Turning to CCTATGTA, the binding signal worked out at 0.156 ± 0.0122 E-score.
As for ATTTGATC, the figure is 0.215 ± 0.0531 E-score; as for CTGTATCC, 0.387 ± 0.0293 E-score.
Next, CGATACCG: 0.45 ± 0.0109 E-score; GGATTGTA: 0.162 ± 0.0146 E-score.
As for GAGGGATA, the figure is 0.412 ± 0.00552 E-score; as for ATACGTCA, 0.196 ± 0.0392 E-score; as for TACACTGA, 0.178 ± 0.0145 E-score.
In the case of CATCCACG, the binding signal turned out to be 0.183 ± 0.0475 E-score.
As for ATTATCGG, the figure is 0.24 ± 0.012 E-score.
Next, ATACGGGG: 0.335 ± 0.018 E-score; ATACCGAG: 0.304 ± 0.0181 E-score.
In the case of AATGTATA, the binding signal is 0.259 ± 0.0211 E-score.
Next, GATCACGA: 0.273 ± 0.0518 E-score; GGTATTGA: 0.3862 ± 0.0022 E-score; CTAATCTC: 0.175 ± 0.0194 E-score.
Consider ATAGTAGC, for which the binding signal came out at 0.187 ± 0.0294 E-score.
Next, ATTTATCC: 0.198 ± 0.0661 E-score; GCGATCCC: 0.395 ± 0.0154 E-score.
Next, ATCAATCG: 0.266 ± 0.0101 E-score.
Next, AGTGTATA: 0.291 ± 0.0334 E-score.
As for TCGATACA, the binding signal worked out at 0.348 ± 0.00588 E-score.
Next, GGGACACC: 0.341 ± 0.0406 E-score.
For the sequence ATGTGATC, the binding signal was found to be 0.32 ± 0.0109 E-score.
As for ATCACCAC, the binding signal is 0.262 ± 0.0152 E-score.
In the case of ATACCCAG, the binding signal stood at 0.382 E-score.
Next, CCATATCC: 0.424 E-score.
Next, CTACAGTA: 0.152 ± 0.00721 E-score.
As for ATAACATC, the figure is 0.165 ± 0.0558 E-score; as for ATACGATA, 0.419 ± 0.0297 E-score; as for CCGATCTC, 0.316 ± 0.0192 E-score.
As to AGATATGC, the binding signal amounted to 0.353 ± 0.0369 E-score.
As for GATAGGTA, the figure is 0.325 ± 0.00657 E-score.
As for ATCCAGGG, the figure is 0.236 ± 0.0104 E-score; as for AATACTTG, 0.151 ± 0.0521 E-score.
As to CCGGACAC, the binding signal is 0.192 ± 0.0231 E-score.
As for ACGGATAA, the figure is 0.216 ± 0.0405 E-score; as for CGATCTAG, 0.1577 ± 0.00153 E-score.
As for CTAGATAC, the figure is 0.349 ± 0.00583 E-score; as for AACCCATA, 0.263 ± 0.0634 E-score; as for GCATATGA, 0.167 ± 0.0211 E-score.
As for GGCGTATA, the figure is 0.179 ± 0.0032 E-score; as for ATCATTTC, 0.1962 ± 0.00187 E-score; as for GCGTATCC, 0.369 ± 0.00641 E-score.
For ACTATCAT, the binding signal is 0.3 ± 0.0715 E-score.
As for CGCATCTC, the figure is 0.154 ± 0.00741 E-score.
ATACATTC: the binding signal worked out at 0.188 ± 0.0482 E-score.
Regarding ACACCGGC, the binding signal came to 0.28 ± 0.0468 E-score.
As for AAGGATCA, the figure is 0.383 ± 0.00738 E-score; as for ATCAAGCA, 0.174 ± 0.047 E-score.
As for CAATATAC, the figure is 0.197 ± 0.0146 E-score; as for ATACAACG, 0.152 ± 0.0326 E-score; as for TCCGATAA, 0.223 ± 0.0291 E-score.
In the case of ATCGCATC, the binding signal stood at 0.3271 ± 0.00246 E-score.
As for GCGATCTA, the figure is 0.218 ± 0.0326 E-score; as for ATCATTGC, 0.244 ± 0.0146 E-score.
As for ATCCAAGC, the binding signal came to 0.169 ± 0.0665 E-score.
Next, AGCTATCA: 0.313 ± 0.116 E-score; GTATCATA: 0.471 ± 0.013 E-score; CTGACACC: 0.468 ± 0.0134 E-score.
With CTATATCC, the binding signal is 0.366 ± 0.00388 E-score.
Next, ATAGGATC: 0.367 ± 0.0232 E-score; GGATACCA: 0.426 ± 0.0353 E-score; GCCCGATA: 0.33 ± 0.0332 E-score.
Next, AATACCGA: 0.321 ± 0.0139 E-score; AGACACCG: 0.323 ± 0.0488 E-score.
As for AGGTATGA, the figure is 0.242 ± 0.0289 E-score; as for GCGTCTCA, 0.209 ± 0.0176 E-score; as for AGTATCCG, 0.396 ± 0.0105 E-score.
Consider TCATATCA, for which the binding signal is 0.418 ± 0.0507 E-score.
As for GGTATTCA, the figure is 0.3 ± 0.0073 E-score.
Next, ATCGGATA: 0.423 ± 0.00904 E-score; GTATTAAC: 0.272 ± 0.0619 E-score; CCCCGATA: 0.347 ± 0.00347 E-score.
Next, GCGATCCA: 0.345 ± 0.0824 E-score.

The values above are taken from paper PMC10668032, “Altered binding affinity of SIX1-Q177R correlates with enhanced WNT5A and WNT pathway effector expression in Wilms tumor”.
